# TEAD-YAP block = TEAD-YAP interaction inhibition. HEK-TIYL cells, TEAD-Gal4/YAP UAS-luciferase luminescence. inhibition, % at 9.12 µM. hit rate 1.4% among 640,000; in the data active = inhibition above about 32%
# MITF primary = blocks human microphthalmia-associated transcription factor | O75030 | AlphaScreen MITF homodimerization, bead proximity signal | inhibition, % at 2.6 µM | hit rate 0.91% among 650,000; in the data active = inhibition above about 50%
# GPR151 activ = human GPR151 activation; PathHunter beta-arrestin GPR151 cells, luminescence; hit rate 1% among 650,000; Q8TDV0; activation, % at 11.2 µM; in the data active = activation above about 4.9%
# FBW7 activator = human FBW7 E3 ligase activation, primary screen; Q969H0; AlphaScreen FBW7–phospho-cyclin E peptide binding, activator screen; normalized activity (activation), % at 26.1 µM; hit rate 0.13% among 650,000; in the data active = normalized activity above about 1.9%;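 note: purified mutant Fbw7 with reduced substrate affinity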
# Target sequence (Q969H0 whole entry, looked up): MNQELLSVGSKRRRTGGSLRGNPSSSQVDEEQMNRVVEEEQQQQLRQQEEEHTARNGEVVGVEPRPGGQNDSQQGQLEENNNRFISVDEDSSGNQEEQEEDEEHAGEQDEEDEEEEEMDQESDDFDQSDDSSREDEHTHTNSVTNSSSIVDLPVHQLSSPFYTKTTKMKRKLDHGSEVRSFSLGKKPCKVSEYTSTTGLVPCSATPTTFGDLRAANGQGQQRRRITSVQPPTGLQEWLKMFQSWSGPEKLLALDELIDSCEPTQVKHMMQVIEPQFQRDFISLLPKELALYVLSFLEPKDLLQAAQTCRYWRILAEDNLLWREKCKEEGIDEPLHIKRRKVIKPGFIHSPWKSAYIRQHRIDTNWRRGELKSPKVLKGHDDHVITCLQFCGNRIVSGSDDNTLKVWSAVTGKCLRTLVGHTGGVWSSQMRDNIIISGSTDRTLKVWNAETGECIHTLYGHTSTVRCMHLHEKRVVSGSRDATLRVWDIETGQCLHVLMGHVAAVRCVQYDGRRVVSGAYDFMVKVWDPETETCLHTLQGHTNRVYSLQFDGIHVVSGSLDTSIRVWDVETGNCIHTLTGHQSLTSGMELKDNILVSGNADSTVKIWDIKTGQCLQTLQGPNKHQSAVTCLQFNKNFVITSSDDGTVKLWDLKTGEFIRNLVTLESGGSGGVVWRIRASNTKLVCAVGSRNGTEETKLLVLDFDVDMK
# Numbers stand for hits; - = inactive. Shown are actives, neighbours in structure and some others; about 3.5% of the full set was active somewhere.
SMILES,TEAD-YAP block,MITF primary,GPR151 activ,FBW7 activator
Cc1ccccc1N(CC(=O)N1CCCC1)S(=O)(=O)c1ccc(Cl)cc1,-,-,-,-
O=C(N/N=C/c1ccc(O)c2ncccc12)c1ccc(F)cc1,-,113.1,-,-
CCc1sc(C(=O)Nc2nc(C)cs2)cc1C,-,-,-,-
O=C(CCl)N(Cc1ccccc1)C1CCS(=O)(=O)C1 (centres undefined),55.9,-,-,-
CC1C(=O)NN=C1C(=O)N/N=C/c1cccs1 (centres undefined),32,-,-,-
Cc1cc(C)n(CCCNCC(O)COc2ccc(-c3ccccc3)cc2)n1 (centres undefined),-,-,-,-
COC(=O)c1c(NC(=O)c2cc3nc(-c4ccccc4)cc(C(F)(F)F)n3n2)sc2c1CCCC2,-,-,-,-
Cc1cccc(CC(=O)Nc2cnn(-c3cccc(C(=O)N4CCNC(=O)CC4)c3)c2)c1,-,-,-,4.3
C/C(=N/NC(=O)c1ccccn1)c1cccc([N+](=O)[O-])c1,-,-,-,-
CC(=O)Nc1ccnn1C1CCN(Cc2cnc(N3CCCC3)s2)CC1,-,-,-,-
c1ccc(-c2csc3ncnc(NCc4ccco4)c23)cc1,34,-,-,-
CCn1c(CN2CCN(c3ccc(F)cc3)CC2)nc2c1c(=O)n(C)c(=O)n2C,-,-,-,-
COc1cc2c(cc1OC)C(COc1ccc(F)cc1)N(C(=O)C1CC1)CC2 (centres undefined),-,-,-,-
CCc1ccc(OCC(O)Cn2c(C3CC(=O)N(c4ccccc4F)C3)nc3ccccc32)cc1 (centres undefined),-,-,-,-
O=C(Nc1nc2ccc(-c3cn[nH]c3)cc2s1)C1CNCC1c1ccccc1 (centres undefined),53.9,-,-,-
O=C(Cn1c(CO)nc2ccccc21)Nc1ccc(S(=O)(=O)N2CCCCC2)cc1,-,-,-,-
O=C(NN1C(=O)c2ccccc2C1=O)c1ccc(Cl)c(Cl)c1,-,-,-,-
c1ccc2sc(N3CCN(C4CCCCC4)CC3)nc2c1,68.8,-,-,-
C/C(=N\Nc1ccccc1[N+](=O)[O-])C1C(=O)c2ccccc2C1=O,-,-,-,-
CCCNc1nc(Nc2ccncn2)nc(N(CC)CC)n1,-,-,-,-
CC(c1ccccc1)c1cc(C(=O)NCC2CCN(C(C)C)CC2)on1 (centres undefined),-,-,-,-
CN(Cc1cc(Br)c(O)c2ncccc12)C1CCCCC1,86.5,79.2,-,-
NC(=O)c1ccc(-c2nc(NCc3cccnc3)c3ncn(-c4ccsc4)c3n2)cc1,50.7,-,-,-
COc1ccccc1OCC(=O)Oc1coc(CSc2ncccn2)cc1=O,-,-,-,-
CCOc1ccccc1N1C(=O)NC2CC1(C)Oc1ccc(Br)cc12 (centres undefined),-,-,-,3.3
SMILES,TEAD-YAP block,MITF primary,GPR151 activ,FBW7 activator
CN(C)c1nc(SCC(N)=O)nc(N2CCOCC2)n1,-,-,-,-
O=[N+]([O-])c1ccc(OCCCn2cncn2)cc1,-,-,-,-
CC[C@H](C)[C@H](NC(N)=O)C(=O)NNC(=O)c1ccc(N(CC)CC)cc1,-,-,-,-
COc1ccccc1NC(c1cccnc1)c1ccc2cccnc2c1O (centres undefined),-,76,-,-
Cc1ccc2c(c1)Cc1nc3ccccc3nc1-2,65,-,-,-
O=[N+]([O-])c1ccc(CSc2nnc(Cc3ccccc3)o2)cc1,-,-,-,-
CCCCN(C)c1nnc(NC(=O)Nc2ccccc2OC)s1,-,-,-,-
Cn1c(SCC(=O)Nc2ccc3nc(SCC(=O)Nc4ccccc4F)sc3c2)nnc1-c1ccc(Cl)cc1Cl,-,-,-,-
COc1ccccc1C(NC(=O)c1cc(OC)c(OC)c(OC)c1)c1cc(Cl)c2cccnc2c1O (centres undefined),-,-,-,-
CCc1ccc(C2C3=C(Nc4c2c(=O)[nH]c(=O)n4CCOC)c2ccccc2C3=O)cc1 (centres undefined),43,-,-,-
Cc1nc(C)c2c(=O)cc(-c3ccccc3)[nH]c2n1,52,-,-,-
C=CCNC(=O)C1CCC(=O)N1C(C)C (centres undefined),-,-,-,2.1
CCn1c(C)cc(/C=C2/NC(=O)N(c3ccccc3)C2=O)c1C,33.5,-,-,-
CCOC(=O)c1ccccc1NC(=O)COc1ccc(C(C)C)cc1,-,-,-,-
Oc1c(C(Nc2cccc(Cl)c2)c2ccncc2)ccc2cccnc12 (centres undefined),-,103,-,-
CC(C)n1cnc2c(NCc3nc4ccccc4[nH]3)nc(Nc3ccncc3)nc21,90,-,-,-
COc1ccc(C2CC(=O)N(CC(=O)Nc3ccccc3)c3ccccc3S2)cc1OC (centres undefined),-,-,-,-
Cc1ccc(C)n1-c1cc(Cl)ccc1C(=O)O,-,81,-,-
COc1ccccc1CN(C1CCCC1)S(=O)(=O)c1ccc(-n2cnnn2)c(C)c1,-,-,-,-
O=C(Nc1cccc(F)c1)NC1CC2CCC(C1)N2Cc1ccccc1 (centres undefined),-,-,-,-
COC(=O)c1c(NC(C)=O)c2c(C)c(C)sc2n1Cc1cccc(OC)c1,-,-,-,-
COc1cccc(/C=N/NC(=O)c2cccnc2)c1O,-,71,-,-
CCc1cccc(CC)c1NC(=S)N1CCN(C=O)CC1,-,-,-,-
S=C(NCCc1ccccc1)N/N=C/c1ccccn1,80,-,-,-
CCCNc1nc(NC2CCCCC2)nc(OC(C)C)n1,-,-,-,-
SMILES,TEAD-YAP block,MITF primary,GPR151 activ,FBW7 activator
COc1cc(/C=N/Nc2cccc(C)c2)cc([N+](=O)[O-])c1O,-,-,-,-
Cc1[nH]c2ccccc2c1-c1csc(NS(=O)(=O)c2cccc([N+](=O)[O-])c2)n1,-,-,-,-
CSc1nsc(NC(=O)c2ccc(F)cc2F)n1,-,-,-,-
c1ccc(N2CCN(c3nc(NCCN4CCOCC4)c4ncn(-c5ccsc5)c4n3)CC2)nc1,57.4,-,-,-
FC(F)(F)c1cccc(CNc2nc(NCc3cccnc3)nc3c2ncn3-c2ccsc2)c1,55.9,-,-,-
COc1ccc(NC(=O)C(=O)N/N=C/c2ccc(O)c(OC)c2)cc1,-,-,-,25
CC(C)CCNS(=O)(=O)c1ccc(Oc2ccc(S(=O)(=O)NCCC(C)C)cc2)cc1,33,-,-,-
O=c1/c(=C\c2ccc(O)cc2)sc2nc3ccccc3n12,72.6,-,-,2.0
COc1ccccc1C(NC(=O)c1cccnc1)c1cc(Cl)c2cccnc2c1O (centres undefined),-,-,-,-
COC(=O)C1=C(C)NC2=C(C(=O)CC(c3cccs3)C2)C1c1cc(OC)c(Br)cc1OC (centres undefined),60,-,-,-
Cc1cc(S(=O)(=O)N(C)C2CCCCC2)ccc1-n1cnnn1,52,-,-,-
Oc1ccc(-c2cnc3ccc(NCc4ccco4)nn23)cc1,47,-,-,-
CCOc1ccccc1-c1cc(C(=O)N/N=C(/C)c2cccc(O)c2)[nH]n1,52,-,-,-
CCOC(=O)c1ccc(NC(=O)c2sc(NC(=O)c3cc(OC)c(OC)c(OC)c3)c(C(=O)OCC)c2C)cc1,-,-,-,-
CC(=O)Nc1nc(-c2ccc3c(c2)NC(=O)CO3)cs1,58,-,-,-
CC(C)[C@@H](CO)Nc1ccc2ncc(-c3ccc(CO)cc3)n2n1,42.9,-,-,-
